# Reference: PubChem BioAssay (NCATS)
# “And” between values parts separate entries of the source, which are not always exact repeats. Identical values can stand only once. Results filed as inconclusive are left out. A call without a number means that no potency is given here. The source made the active and inactive calls. Calls come from the whole dose curve; as a rule, active = well fitted curve in the direction sought with a large enough effect; inconclusive = small, poorly fitted or top-dose-only effect, or another doubt; inactive = no such curve, though single readings can be large; an effect the other way counts as inactive or inconclusive.
# Columns and labels:
# [1] = qHTS of pediatric cancer cell lines to identify multiple opportunities for drug repurposing: Confirmatory screen for OHS-50 cells (AID 1347128); settings: OHS-50 osteosarcoma cells viability; series mostly up to 45.9 µM;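 note: compound exposure lasted 48 h at 37 degrees C; nearly all actives have a fitted effect of over 55% in size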; note: potency is the fitted concentration of half-maximal effect
# Outline: (§1)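 Cells (500-1,000/well) in growth media were settled 5 h at 37 degrees C, then given compounds for 48 h. Viability was read as CellTiter-Glo luminescence. Primary runs used MIPE at 11 points (0.78 nM-46 µM) and NPC at 8 points (0.59 nM-46 µM); follow-ups used 11 points.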
# [2] = qHTS of pediatric cancer cell lines to identify multiple opportunities for drug repurposing: Confirmatory screen for SK-N-SH cells (AID 1347129); settings: SK-N-SH neuroblastoma cell viability; series mostly up to 46.1 µM;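 note: cells exposed to compound for 48 h before viability read; nearly all actives have a fitted effect of over 60% in size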; note: potency is the fitted concentration of half-maximal effect
# Outline: as §1
# [3] = tested on: Zika virus NS2B-NS3 protease; experiment: Primary screen GU AMC qHTS for Zika virus inhibitors (AID 1347154); settings: Zika NS2B-NS3 unlinked protease, AMC fluorogenic substrate; series mostly up to 54.1 µM; note: nearly all actives have a fitted effect of over 70% in size; note: potency is the fitted concentration of half-maximal effect
# Outline: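 Unlinked Zika NS2B hydrophilic domain/NS3 protease domain noncovalent complex (25 nM final) in 10 mM Tris-HCl pH 8.0, 0.01% Tween 20, with AMC peptide substrate. Fluorescence (ex 340, em 450 nm) change over 15 min, room temperature; percent inhibition fitted to 4-parameter Hill equation.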
# [4] = biological target: N-terminal Xaa-Pro-Lys N-methyltransferase 1 (Homo sapiens) (UniProt Q9BV86); experiment: qHTS Assay for Inhibitors of N-terminal methyltransferase 1 (NTMT1): LOPAC validation of the NTMT1 SAHH-coupled ThioGlo3 Assay (AID 1347143); settings: recombinant NTMT1, SAHH-coupled ThioGlo3 fluorescence; series mostly up to 114 µM;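 note: SAH from peptide methylation measured as thiol fluorescence via SAHH coupling and ThioGlo3; nearly all actives have a fitted effect of over 70% in size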; note: potency is the fitted concentration of half-maximal effect
# Outline: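 In this qHTS pilot against the LOPAC set, 125nM NTMT1 met compounds tested at multiple concentrations, and fluorescence was normalized to background.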
# [5] = tested on: Zika virus NS2B-NS3 protease (unlinked); experiment: Optimization of GU AMC qHTS for Zika virus inhibitors: Unlinked NS2B-NS3 protease assay (AID 1347151); settings: recombinant ZIKV NS2B-NS3 protease, fluorogenic AMC substrate; series mostly up to 52.5 µM; note: nearly all actives have a fitted effect of over 80% in size; note: potency is the fitted concentration of half-maximal effect
# Outline: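 Fluorescence read-out (340 nm ex / 450 nm em) of AMC peptide cleavage, taken immediately and after 15 min at room temperature (~20% conversion). Enzyme was the unlinked NS2B–NS3 complex at 25 nM in Tris pH 8.0 buffer.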
# [6] = tested on: Zika virus NS2B-NS3 protease (unlinked complex); experiment: Primary screen GU Rhodamine qHTS for Zika virus inhibitors: Unlinked NS2B-NS3 protease assay (AID 1347159); settings: Recombinant ZIKV NS2B-NS3 protease, Rhodamine110 substrate fluorescence; series mostly up to 107 µM; note: nearly all actives have a fitted effect of over 60% in size
# Outline: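 Enzyme 25 nM in Tris-HCl pH 8.0 + 0.01% Tween 20; compounds up to 114 microM, 15 min RT dark; + Rhod110 substrate 1.5 microM; read t0 and 15 min; delta fluorescence → % inhibition → 4-parameter Hill fit.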
# [7] = tested on: Zika virus NS2B-NS3 protease (linked construct); experiment: Primary screen NINDS Rhodamine qHTS for Zika virus inhibitors (AID 1347160); settings: purified NS2B-NS3 protease, Rhodamine110 substrate fluorescence; series mostly up to 57.1 µM; note: nearly all actives have a fitted effect of over 55% in size
# Outline: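 Enzyme (25 nM, linked NS2B-NS3) was preincubated 15 min with compound in 10 mM Tris-HCl pH 8.0, 0.01% Tween 20. Rhodamine110 substrate (1.5 microM) was then added and fluorescence read at start and after 15 min.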
# [8] = biological target: Lysine-specific demethylase 5B (Homo sapiens) (UniProt Q9UGL1); experiment: Optimization screen for KDM5B Histone Demethylases FDH coupled qHTS against the LOPAC library (AID 1347166); settings: KDM5B demethylation, FDH-coupled NADH fluorescence (FDH is formaldehyde dehydrogenase); series mostly up to 57.5 µM
# Outline: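 KDM5BDeltaAP (200nM final) in 50mM HEPES pH 7.5, 0.01% Tween-20 was preincubated with compound for 10 min at room temperature. A substrate mix of 12.5uM H3K4Me3, 25uM a-ketoglutarate, ascorbate, Fe2+, NAD+ and formaldehyde dehydrogenase was then added. NADH fluorescence (340/450 nm) was read initially and after 30 min.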
# [9] = qHTS of pediatric cancer cell lines to identify multiple opportunities for drug repurposing: Confirmatory screen for Saos-2 cells (AID 1347127); settings: Saos-2 osteosarcoma cell viability; series mostly up to 45.9 µM; note: nearly all actives have a fitted effect of over 60% in size; note: potency is the fitted concentration of half-maximal effect
# Outline: as §1
# [10] = Confirmatory screen NINDS Rhodamine qHTS for Zika virus inhibitors (AID 1347161); settings: purified enzyme assay, Rhodamine110 substrate fluorescence, 15 min; series mostly up to 114 µM; note: potency is the fitted concentration of half-maximal effect; nearly all actives have a fitted effect of over 60% in size
# Outline: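 Single-chain NS2B-NS3 protease, 25 nM, pH 8.0; compounds preincubated 15 min. Activity: Rhodamine110 release from 1.5 microM substrate over 15 min, room temperature, data fitted to 4-parameter Hill.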
# [11] = tested on: Zika virus NS2B-NS3 protease (linked); experiment: 384 well plate NINDS AMC confirmatory qHTS for Zika virus inhibitors (AID 1347163); settings: Recombinant NS2B-NS3 protease, Ac-VKTGKR-AMC fluorescence; note: potency is the fitted concentration of half-maximal effect; nearly all actives have a fitted effect of over 50% in size
# Outline: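 Fluorescence at 355/460 nm was read after 25 minutes of cleavage of 30 microM Ac-VKTGKR-AMC at room temperature, in the dark. Before substrate addition, compounds (up to 1 mM final) sat ~15 minutes with 5, 30 or 60 nM linked protease. Signals were normalized to no-enzyme and no-inhibitor wells.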
# [12] = HepG2 cells viability qHTS for Zika virus inhibitors (AID 1347168); settings: Zika counter-screen; series mostly up to 45.9 µM
# Outline: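 To flag cytotoxic protease inhibitors, viability is measured by ATP-dependent luminescence (CellTiter Glo) after cells attached overnight receive compound for 24 to 48 hours in DMEM with 4% FBS.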
# Chain of Lysine-specific demethylase 5B (Homo sapiens) (Q9UGL1 whole entry, looked up): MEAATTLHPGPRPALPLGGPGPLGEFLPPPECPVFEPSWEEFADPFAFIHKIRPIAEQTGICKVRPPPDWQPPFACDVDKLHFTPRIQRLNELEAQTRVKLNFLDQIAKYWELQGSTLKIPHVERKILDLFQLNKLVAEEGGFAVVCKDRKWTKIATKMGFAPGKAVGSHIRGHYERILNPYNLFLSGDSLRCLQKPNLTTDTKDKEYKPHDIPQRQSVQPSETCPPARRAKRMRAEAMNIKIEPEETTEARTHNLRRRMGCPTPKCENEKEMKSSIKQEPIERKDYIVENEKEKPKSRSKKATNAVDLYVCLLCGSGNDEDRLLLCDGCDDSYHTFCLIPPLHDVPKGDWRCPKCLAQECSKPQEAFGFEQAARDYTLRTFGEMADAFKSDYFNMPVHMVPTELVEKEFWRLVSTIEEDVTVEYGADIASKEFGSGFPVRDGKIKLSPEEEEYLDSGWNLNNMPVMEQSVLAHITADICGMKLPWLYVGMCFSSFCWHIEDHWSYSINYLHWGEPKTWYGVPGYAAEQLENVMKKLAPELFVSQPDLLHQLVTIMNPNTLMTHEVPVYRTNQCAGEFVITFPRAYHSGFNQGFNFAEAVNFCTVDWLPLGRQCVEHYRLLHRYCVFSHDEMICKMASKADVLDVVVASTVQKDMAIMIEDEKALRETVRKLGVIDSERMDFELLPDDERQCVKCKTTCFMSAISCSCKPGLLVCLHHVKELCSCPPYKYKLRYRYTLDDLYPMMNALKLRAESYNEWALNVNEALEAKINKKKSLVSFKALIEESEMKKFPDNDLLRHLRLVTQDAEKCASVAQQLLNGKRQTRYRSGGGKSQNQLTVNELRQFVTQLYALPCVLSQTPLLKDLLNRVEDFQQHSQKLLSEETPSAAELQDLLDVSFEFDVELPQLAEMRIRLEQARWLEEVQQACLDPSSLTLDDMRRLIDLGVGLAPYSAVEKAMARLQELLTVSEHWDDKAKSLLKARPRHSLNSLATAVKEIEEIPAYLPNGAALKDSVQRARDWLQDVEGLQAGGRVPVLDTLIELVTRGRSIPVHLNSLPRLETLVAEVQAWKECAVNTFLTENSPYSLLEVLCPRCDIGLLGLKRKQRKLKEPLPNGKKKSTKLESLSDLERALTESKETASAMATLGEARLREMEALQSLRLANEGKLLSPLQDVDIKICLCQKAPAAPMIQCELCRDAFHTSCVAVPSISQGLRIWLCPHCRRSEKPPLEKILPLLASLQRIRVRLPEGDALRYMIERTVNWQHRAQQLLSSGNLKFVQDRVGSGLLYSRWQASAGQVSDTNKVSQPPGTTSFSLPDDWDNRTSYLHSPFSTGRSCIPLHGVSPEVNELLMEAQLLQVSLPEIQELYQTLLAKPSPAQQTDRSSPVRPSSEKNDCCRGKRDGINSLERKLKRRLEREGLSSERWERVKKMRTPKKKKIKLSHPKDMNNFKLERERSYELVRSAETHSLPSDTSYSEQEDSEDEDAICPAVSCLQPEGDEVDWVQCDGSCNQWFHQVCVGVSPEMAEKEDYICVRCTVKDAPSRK
# Chain of N-terminal Xaa-Pro-Lys N-methyltransferase 1 (Homo sapiens) (Q9BV86 whole entry, looked up): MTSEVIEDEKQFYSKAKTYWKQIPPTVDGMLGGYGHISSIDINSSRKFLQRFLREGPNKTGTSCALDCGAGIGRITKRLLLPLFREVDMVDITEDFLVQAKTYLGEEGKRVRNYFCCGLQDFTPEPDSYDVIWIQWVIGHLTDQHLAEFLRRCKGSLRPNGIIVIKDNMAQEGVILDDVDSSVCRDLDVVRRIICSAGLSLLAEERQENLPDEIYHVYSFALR
structure (smiles),measurement,setting,value
COc1cc2ncnc(Nc3ccc(F)c(Cl)c3)c2cc1OCCCN1CCOCC1,Potency,[1],38 µM (active)
same,Potency,[2],34 µM (active)
CC[C@@H]1C=C(C)C[C@H](C)C[C@H](OC)[C@H]2O[C@@](O)(C(=O)C(=O)N3CCCC[C@@H]3C(=O)O[C@H](C(C)=C[C@@H]3CC[C@H](Cl)[C@H](OC)C3)[C@H](C)[C@@H](O)CC1=O)[C@H](C)C[C@H]2OC,Potency,[2],inactive
Cc1nnc(C(C)C)n1C1C[C@H]2CC[C@@H](C1)N2CC[C@H](NC(=O)C1CCC(F)(F)CC1)c1ccccc1 (some centres undefined),Potency,[2],inactive
same,Potency,[3],inactive
CC(C)NCC(O)COc1cccc2[nH]ccc12 (centres undefined),Potency,[4],inactive
same,Potency,[5],inactive
same,Potency,[3],inactive
same,Potency,[6],inactive
same,Potency,[7],inactive
same,outcome,[8],inactive
CCN(CC)CCNC(=O)c1ccc(N)cc1,Potency,[4],inactive
same,Potency,[5],inactive
same,Potency,[3],inactive
same,Potency,[6],inactive
same,Potency,[7],inactive
same,outcome,[8],inactive
Clc1ccc(Cn2c(CN3CCCC3)nc3ccccc32)cc1,Potency,[4],inactive
same,Potency,[5],inactive
same,Potency,[3],inactive
same,Potency,[6],inactive
same,Potency,[7],inactive
same,outcome,[8],inactive
COc1ccc(-c2nc(N3CCOCC3)c3sc(CN(C)c4ncc(C(=O)NO)cn4)cc3n2)cn1,Potency,[2],5.9 µM (active)
CO[C@H]1C[C@@H]2CC[C@@H](C)[C@@](O)(O2)C(=O)C(=O)N2CCCC[C@@H]2C(=O)O[C@H]([C@H](C)C[C@@H]2CC[C@H](OP(C)(C)=O)[C@H](OC)C2)CC(=O)[C@H](C)C=C(C)[C@@H](O)[C@@H](OC)C(=O)[C@H](C)C[C@H](C)C=CC=CC=C1C,Potency,[2],inactive
same,Potency,[3],inactive
O=C(NCCN1CCOCC1)c1ccc(Cl)cc1,Potency,[4],inactive
same,Potency,[5],inactive
same,Potency,[3],inactive
same,outcome,[8],inactive
CNC1CCC(N(Cc2cccc(-c3ccncc3)c2)C(=O)c2sc3c(F)ccc(F)c3c2Cl)CC1 (centres undefined),Potency,[2],inactive
same,Potency,[3],inactive
same,Potency,[6],inactive
same,Potency,[7],inactive
CC(=O)CCCCn1c(=O)c2c(ncn2C)n(C)c1=O,Potency,[4],inactive
same,Potency,[5],inactive
same,Potency,[3],inactive
same,Potency,[6],inactive
same,Potency,[7],inactive
same,outcome,[8],inactive
O=c1c(-c2ccc(O)cc2)coc2cc(O)ccc12,Potency,[4],50.1 µM (active)
same,Potency,[5],29.9 µM (active)
CC[C@]1(O)C[C@@H]2CN(CCc3c([nH]c4ccccc34)[C@@](C(=O)OC)(c3cc4c(cc3OC)N(C)[C@H]3[C@@](O)(C(=O)OC)[C@H](OC(C)=O)[C@]5(CC)C=CCN6CC[C@]43[C@@H]65)C2)C1,Potency,[9],657 nM (active) and 1.17 µM (active)
same,Potency,[2],0.148 µM (active)
same,Potency,[3],inactive
same,Potency,[7],inactive
CC(=O)c1ccc(S(=O)(=O)NC(=O)NC2CCCCC2)cc1,Potency,[4],inactive
same,Potency,[5],inactive
same,Potency,[3],inactive
same,outcome,[8],inactive
NC(N)=Nc1nc(CSCC/C(N)=N/S(N)(=O)=O)cs1,Potency,[4],inactive
same,Potency,[5],inactive
same,Potency,[3],inactive
same,outcome,[8],inactive
COc1ccc2c(Oc3ccc(NC(=O)c4c(C)n(CC(C)(C)O)n(-c5ccccc5)c4=O)cc3F)ccnc2c1,Potency,[9],inactive
same,Potency,[3],inactive
same,Potency,[6],inactive
same,Potency,[7],inactive
COc1cc2nc(-c3ccc(N4CCN(C)CC4)cc3)nc(NCCN3CCOCC3)c2cc1OC,Potency,[1],0.117 µM (active)
same,Potency,[2],4.69 µM (active)
same,Potency,[6],inactive
same,Potency,[7],inactive
CCCNC(=O)NS(=O)(=O)c1ccc(Cl)cc1,Potency,[4],inactive
same,Potency,[5],inactive
same,Potency,[3],inactive
same,Potency,[6],inactive
same,Potency,[7],inactive
same,outcome,[8],inactive
COc1ccccc1N1CCN(CCCNc2cc(=O)n(C)c(=O)n2C)CC1,Potency,[4],inactive
same,Potency,[5],inactive
same,Potency,[3],inactive
same,Potency,[6],inactive
same,Potency,[7],inactive
same,outcome,[8],inactive
Cc1cccc(C)c1OCC(C)N (centres undefined),Potency,[4],inactive
same,Potency,[5],inactive
same,Potency,[3],inactive
same,outcome,[8],inactive
CCN1CCC[C@H]1CNC(=O)c1cc(S(N)(=O)=O)ccc1OC,Potency,[4],inactive
same,Potency,[5],inactive
same,Potency,[3],inactive
same,Potency,[6],inactive
same,Potency,[7],inactive
same,outcome,[8],inactive
CC(C)(C)c1ccc(C(O)CCCN2CCC(C(O)(c3ccccc3)c3ccccc3)CC2)cc1 (centres undefined),Potency,[4],inactive
same,Potency,[5],inactive
same,Potency,[3],inactive
same,outcome,[8],inactive
Cc1cc(OCCCc2c(C(=O)O)n(Cc3cccnc3)c3c(-c4c(COc5ccc(N6CCN([S+](C)(=O)[O-])CC6)cc5)nn(C)c4C)cccc23)cc(C)c1Cl,Potency,[2],inactive
same,Potency,[3],21.5 µM (active)
same,Potency,[10],3.11 µM (active)
same,Potency,[11],31.6 µM (active)
same,outcome,[12],inactive
CN[C@@H](C)C(=O)N[C@H]1CN(C(=O)CC(C)C)CC[C@H]2CC[C@@H](C(=O)NC(c3ccccc3)c3ccccc3)N2C1=O,Potency,[1],inactive
same,Potency,[2],inactive
same,Potency,[3],inactive
same,Potency,[6],inactive
same,Potency,[7],inactive
CC(=O)N[C@@H](CS)C(=O)O,Potency,[4],inactive
same,Potency,[5],inactive
same,Potency,[3],inactive
CCCCC1C(=O)N(c2ccccc2)N(c2ccccc2)C1=O,Potency,[4],inactive
same,Potency,[5],inactive
same,Potency,[3],inactive
same,outcome,[8],inactive
Cc1[nH]c(C=C2C(=O)Nc3ccc(S(=O)(=O)Cc4c(Cl)cccc4Cl)cc32)c(C)c1C(=O)N1CCC[C@H]1CN1CCCC1,Potency,[2],23.5 µM (active)
O=C1C(Cl)=C(NCCN2CCOCC2)C(=O)c2ncccc21,Potency,[9],1.17 µM (active)
same,Potency,[2],7.43 µM (active)
same,Potency,[3],inactive
